The whole screen tested about 1,200 compounds, of which about 150 (12%) were called active.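 How the source made its calls: active means ratio at least 3 SD above the weak peptide control, stable starting fluorescence, no direct agonism earlier; inactive means the rest.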 The sample as a whole holds a higher share of actives than the screen did.

The target in this assay is Mas-related G-protein coupled receptor member X1 (Homo sapiens) (UniProt Q96LB2). The assay is described as follows: MrgX1 positive allosteric modulators, duplicate retest, confirmation, HEK293 cells, Fluo-4 calcium flux (AID 602413).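 Further: compound followed by low BAM8-22 agonist challenge near EC20.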 The note with it: MrgX1-HEK293, Fluo-4 calcium fluorescence, FDSS; at 10 µM; stronger effect = higher value.
Sequence of Mas-related G-protein coupled receptor member X1 (Homo sapiens) (Q96LB2 whole entry, looked up): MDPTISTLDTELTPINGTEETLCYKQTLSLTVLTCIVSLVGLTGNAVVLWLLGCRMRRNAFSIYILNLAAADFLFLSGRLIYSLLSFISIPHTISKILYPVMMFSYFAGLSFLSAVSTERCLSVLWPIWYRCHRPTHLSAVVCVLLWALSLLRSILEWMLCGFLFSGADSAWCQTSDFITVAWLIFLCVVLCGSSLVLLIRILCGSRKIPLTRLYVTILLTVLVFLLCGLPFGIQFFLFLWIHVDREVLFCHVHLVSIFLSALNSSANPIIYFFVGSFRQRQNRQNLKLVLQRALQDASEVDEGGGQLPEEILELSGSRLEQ
On to `C=CCN1C(=O)C2(C(C(=O)OCC)=C(N)Oc3c2c(=O)oc2ccccc32)c2ccccc21` (stereo unspecified), for which the activation (ratio percentage) was 29.5% (active).

The record behind these values is PubChem BioAssay AID602413 (Johns Hopkins Ion Channel Center, 2012).
